FXIa mix inh: factor XIa (human) inhibition, mixture screen; 0.19% of 62,000 active; P03951; AID 680; purified FXIa, fluorogenic substrate, pooled mixtures; inhibition, % at 5 µM;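 note: each value is inhibition by a whole ten-compound pool holding the compound; 0% = enzyme with no mixture and 100% = wells lacking enzyme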
Target sequence (P03951 19-387 limits assumed): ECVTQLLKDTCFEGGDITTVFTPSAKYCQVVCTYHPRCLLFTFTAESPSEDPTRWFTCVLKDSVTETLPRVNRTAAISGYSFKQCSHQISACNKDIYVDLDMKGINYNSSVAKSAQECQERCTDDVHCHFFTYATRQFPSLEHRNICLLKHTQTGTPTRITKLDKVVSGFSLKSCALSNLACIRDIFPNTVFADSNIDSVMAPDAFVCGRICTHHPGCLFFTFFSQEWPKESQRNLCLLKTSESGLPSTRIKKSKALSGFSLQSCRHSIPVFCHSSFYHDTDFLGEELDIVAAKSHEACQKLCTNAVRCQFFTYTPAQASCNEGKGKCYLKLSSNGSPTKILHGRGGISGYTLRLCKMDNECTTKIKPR
Target sequence (P03951 388-625 limits assumed): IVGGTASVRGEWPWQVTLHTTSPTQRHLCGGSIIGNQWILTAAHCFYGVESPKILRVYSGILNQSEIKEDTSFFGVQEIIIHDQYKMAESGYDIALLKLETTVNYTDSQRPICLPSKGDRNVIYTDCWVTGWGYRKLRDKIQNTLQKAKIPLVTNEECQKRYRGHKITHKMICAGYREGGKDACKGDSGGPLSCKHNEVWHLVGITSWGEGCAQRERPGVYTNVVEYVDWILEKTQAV
FXIIa inh mix: blocks human factor XIIa in pooled compound mixtures; inhibition, % at 5 µM; purified FXIIa, fluorogenic substrate; AID 684; 0.2% of 62,000 active; P00748;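 note: 0% = enzyme without compound and 100% = no enzyme blank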
WNV protease inh: WNV NS2B-NS3 proteinase inhibition | P06935 | WNV NS2B-NS3 protease, fluorogenic substrate Ex360/Em465; stronger effect = lower value | z-score (no concentration beside the values) | 0.18% of 65,000 active | AID 577; in the data active = z-score below about -3
CatG inh: inhibitors of human cathepsin G; purified enzyme, AMC-tetrapeptide fluorescence, pooled mixtures; AID 581; 0.2% of 62,000 active; inhibition, % at 5 µM (by protocol); P08311;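 active = inhibition above 20% in each of the two mixture wells holding the compound; inactive = inhibition of 20% or less in either well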;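 note: 0% = enzyme control without mixture and 100% = blank lacking enzyme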
C1s block: human complement C1s inhibition | mean inhibition % of two 10-compound mixtures (stronger effect = higher value), % at 5 µM (by protocol) | purified C1s, fluorogenic AMC substrate, pooled mixtures | 0.16% of 62,000 active | AID 538 | P09871;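 active = inhibition above 20% in each of the two 10-compound mixture wells holding the compound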;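 note: 0% = enzyme wells lacking compound mixture and 100% = no-enzyme blank wells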
Starred values were filed as active, the others as inactive; . = no result given. Most compounds without a hit are left out; they make up all but 0.76% or so of the library. Cut-off read from the data, not from the text of the source, unless noted: active = inhibition above about 20% (passing the limit was not always enough); inactive = the rest.

SMILES	FXIa mix inh	FXIIa inh mix	WNV protease inh	CatG inh	C1s block
CCOC(=O)c1c(NC(N)=O)sc(C)c1C	28.9*	6.6	1.66	15.4	19.1
CC(C)[C@H](NC(=O)OC(C)(C)C)c1nnc(S(=O)(=O)Cc2c(F)cccc2Cl)o1	17.5	4.7	0.21	37.7*	13.0
CC(C)n1c(-c2cccnc2)nc2cnccc21	5.7	0.3	-9.37*	-0.2	3.1
O=C(CN1C(=O)NC2NC(=O)NC21)NC1CCCCC1 (stereo not drawn)	.	.	0.07	.	.
CCN1C(=O)CC(N2CCC(Nc3ccc(OC)cc3)CC2)C1=O (stereo not drawn)	21.2*	2.2	-0.27	8.4	13.4
c1ccc2sc(SN3CCOCC3)nc2c1	4.2	5.5	-1.02	-2.1	-1.3
N=c1oc2ccccc2cc1-c1nc2ccccc2c(=O)[nH]1	4.1	35.5*	-0.75	-3.6	-12.1
COc1ccc(S(=O)(=O)NCCSCc2ccco2)cc1Cl	12.3	-6.6	1.07	5.4	0.2
Nc1nc(NC(=O)c2cccs2)nn1-c1ccccc1	8.8	2.4	0.19	15.7	13.6
CCOC(=O)N1CCN(C(=O)CN(c2cccc(C)c2)S(=O)(=O)c2ccc(C)cc2)CC1	6.8	9.3	-0.29	10.1	57.7*
O=C(O)c1cccc(NS(=O)(=O)c2ccc(Cl)c(C(=O)O)c2)c1	17.4	21.9*	-0.3	24.2	14.7
Cc1ccc(CS(=O)(=O)CCC(=O)NCCN2CCCC2)cc1	7.7	10.0	-1.62	10.4	16.0
Nc1nncn1C(=O)c1cccs1	13.0	15.0	-0.38	22.4*	13.8
CCOC(=O)Cc1nnc(NC(=O)C(CC)Sc2nnc3c4ccccc4n(C)c3n2)s1 (stereo not drawn)	11.7	-0.4	-0.78	17.2	22.3*
COc1ccc2[nH]c(C(=O)O)c(CCNC(C)=O)c2c1	8.2	3.7	-4.12*	-0.6	-11.0
O=C(NCCCn1ccnc1)c1cc(-c2ccc3c(c2)OCO3)on1	1.8	5.4	0.79	5.6	-15.2
COc1cccc(CNC(=O)C2CCN(S(=O)(=O)c3ccc4c(c3)CCC(=O)N4)CC2)c1	9.2	5.5	-3.26*	10.1	5.7
CCOC(=O)c1c(NC(=O)CNCCO)sc(C)c1C	5.8	-4.3	-1.05	12.9	13.8
CCCCn1c(Cl)nc2c1c(=O)n(C)c(=O)n2C	8.3	-10.7	-1.42	9.1	5.1
N#CCCn1nc(-c2ccccc2)cc1Nc1ccccc1NC(=O)c1cccs1	11.4	-14.7	0.06	9.1	11.7
CCOc1ccccc1N(CC(=O)O)S(=O)(=O)c1ccccc1	40.3*	-5.0	-0.77	45.7	-2.9
O=c1c2sc3nc(N4CCOCC4)c4c(c3c2ncn1Cc1ccco1)CCCC4	.	.	-0.83	.	.
COc1ccc(C2C(C(=O)c3cccs3)=C(O)C(=O)N2c2nncs2)cc1 (stereo not drawn)	43.2*	0.8	-0.94	22.0*	12.7
CCOC(=O)N1CCN(C(=O)CN(c2cccc(C)c2)S(=O)(=O)c2ccccc2)CC1	4.4	2.3	-0.64	3.0	2.1
COc1ccc(N2CCN(Cc3nc4c(c(=O)n(C)c(=O)n4C)n3Cc3ccccc3C)CC2)cc1	5.3	-15.5	-0.07	14.5	13.8
SMILES	FXIa mix inh	FXIIa inh mix	WNV protease inh	CatG inh	C1s block
Cc1ccc(CS(=O)(=O)CCC(=O)NCCCN2CCCC2=O)cc1	7.1	21.8*	-1.53	-0.7	-28.2
CCn1cc(C(=O)OCC(=O)Nc2ccc(S(=O)(=O)N3CCCC3)cc2)c(=O)c2ccc(C)nc21	10.6	3.2	-0.75	2.6	-33.5
COc1ccc(C2C(C(=O)c3cccs3)=C(O)C(=O)N2c2nnc(C)s2)cc1OC (stereo not drawn)	5.9	11.2	0.45	11.3	2.9
CC(C)N(C(=O)CSc1nnnn1C1CCCC1)C(C)C	-2.0	-2.1	-0.31	-7.5	-51.7
CC(C)CN(CC(C)C)C(=O)CS(=O)(=O)Cc1ccccc1	4.2	8.3	-0.07	12.4	-4.1
COc1ccc2c(c1)CCc1c(C(=O)N3CCCCCC3)noc1-2	3.3	6.3	-0.01	3.6	-8.2
O=C(COc1ccc(Cl)cc1)OCC(=O)N1CCCC1	7.3	1.7	-0.07	-0.7	-1.8
O=S(=O)(Nc1ccc2nc(-c3ccc(Br)o3)[nH]c2c1)c1ccccc1	-5.1	27.9*	-1.26	4.5	-16.5
CCCCOCCCNC(=O)N[C@@H](CC(C)C)C(=O)O	-6.8	8.2	-3.7*	6.3	-37.3
COc1cccc(OCC(=O)Nc2c(C(=O)Nc3ccc(OC)cc3OC)oc3ccccc23)c1	4.5	1.4	0.21	-0.9	-19.3
COc1cc(NC(=O)c2cccc3c2C(=O)N(Cc2cccnc2)C3)cc(OC)c1OC	-5.7	8.2	0.41	-7.1	-59.2
Cc1cc(Oc2ccccc2)nc(N)n1	-1.2	9.2	-0.88	8.3	9.4
O=C1CC(N2CCN(c3ccc(Cl)c(Cl)c3)CC2)C(=O)N1 (stereo not drawn)	6.1	53.5*	0.72	5.5	7.2

Assay outcomes deposited in PubChem by several laboratories.
